# CF NFkB block = inhibitors of PAF-induced NF-kB signaling, primary screen, cell-based, GFP fluorescence, uHTS; KKLEB NF-kB-GFP reporter, GFP fluorescence overnight; inhibition, % at 5 µM; hit rate 0.86% among 360,000; AID 588850, 2011;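 active = at least 50% inhibition at 5 µM, scaled per plate between neutral and stimulator controls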;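 also: PAF is a Pseudomonas aeruginosa culture filtrate used as stimulus; plate controls were PAF-stimulated DMSO wells for no effect and unstimulated DMSO wells for full effect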
# C8 TRAIL sens = viability loss with TRAIL in NB7+C8 cells, primary screen, TRAIL sensitizer project, cell-based, ATPlite luminescence; hit rate 1% among 360,000; inhibition (viability loss, TRAIL sensitization), % at 10 µM;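 active = compounds causing at least 50% loss of cell viability in the single-dose screen, relative to plate controls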
# HIF-2a inh = HIF-2a reporter inhibitors, primary screen, luminescence, 786-0 RCC cells. inhibition, % at 18.8 µM. 786-0 RCC cells HIF-2a reporter, luciferase luminescence, overnight. AID 624352, 2012. hit rate 0.72% among 360,000;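 active = inhibition of the luminescence signal of 40% or more relative to plate controls, in a single-dose primary screen at 18.75 µM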
# KKLEB tox = cytotoxicity in KKLEB CF airway cells, primary screen, cytotoxicity control for CF NF-kB inhibitor project, cell-based, uHTS, fluorescence assay plates; hit rate 0.36% among 360,000; KKLEB CF airway cells viability, ATPlite luminescence, overnight; hits give low values; cells stimulated with P. aeruginosa culture filtrate; AID 602141, 2011; activity change (cytotoxicity), % at 5 µM;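 active = corrected activity change at or below -50% at 5 µM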
# PPC-1+TRAIL kill = compounds killing PPC-1 cancer cells with TRAIL present, primary screen, TRAIL potentiator project, ATPLite luminescence, uHTS; PPC-1 cells + TRAIL, ATPLite viability luminescence; cell killing (% activity), % at 4 µM or 5 µM; hit rate 0.41% among 220,000;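 active = cell killing above 50% in the first pass at 4 µM, then a duplicate retest at 5 µM averaging 50% or more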;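 also: plate controls were cells with TRAIL plus DMSO for no effect and medium-only wells lacking cells for full effect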
# Peg3 promoter = Peg3 promoter-driven luciferase inhibitors, primary screen, cell-based, HeLa, luciferase luminescence; HeLa PEG-Prom luciferase reporter, overnight; inhibition, % at 20 µM; hit rate 1.7% among 360,000;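 active = inhibition of at least 50% at 20 µM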
# * hit, by the source's call; . = no result shown. Only some compounds are listed: those with a hit (about 3.1% of all), similar ones and a draw of the others.
SMILES,CF NFkB block,C8 TRAIL sens,HIF-2a inh,KKLEB tox,PPC-1+TRAIL kill,Peg3 promoter
NC(Cc1ccc(C(F)(F)F)cc1)c1csc(NC(=O)Nc2ccccc2)n1 (stereo not drawn),6,-17,7,-9,.,94*
COc1cc(OC)c2c(-c3cccc(-c4ccc(C(C)=O)cc4)c3)cc(=O)oc2c1,55*,23,1,-6,.,-12
CCOC(=O)[C@]12CCC=C1N(Cc1ccco1)C(=O)[C@H](CC(=O)N1CCCCC1)C2,.,-6,7,.,.,.
CN(C)CCCN(C(=O)c1ccc(S(=O)(=O)N2CCc3ccccc3C2)cc1)c1nc2c(F)cccc2s1,14,4,10,-12,.,-21
CCOC(=O)[C@]12CCC=C1N(Cc1ccc(Cl)cc1Cl)C(=O)[C@H](CC(=O)NCCCOC)C2,.,-2,9,.,.,.
Cc1c(CCOC(=O)CC23CC4CC(CC(C4)C2)C3)sc[n+]1CC(=O)c1ccccc1,17,26,2,-19,19,62*
Cc1ccc(S(=O)(=O)N2CCC(C(=O)N/N=C/c3cccnc3)CC2)cc1,12,-12,18,-16,-9,52*
CCOc1cc(OCC)cc(C(=O)N2CCC[C@@H]2C(=O)N2CCC[C@H]2C(=O)NCc2ccncc2)c1,.,-13,8,.,.,.
O=c1c2ccccc2cnn1Cc1ccc(Cl)c(Cl)c1,-20,17,-31,2,.,-11
CC12CCC(O)CC1=CCC1C2CCC2(C)C3=NN=CC3CC12 (stereo not drawn),38,9,7,-11,.,51*
N#CC1(C#N)CC(C=O)=C(N)C1(C#N)CC(=O)C12CC3CC(CC(C3)C1)C2 (stereo not drawn),82*,-11,27,-55*,11,49
Cc1cccc(C)c1NC(=O)C(c1ccc(C#N)cc1)n1c(=O)c(-c2ccco2)nc2ccccc21 (stereo not drawn),.,-4,20,.,.,.
Cc1ccc(-c2nc(Nc3cccc(O)c3)c3ccccc3n2)cc1,-15,26,-35,-14,.,10
COC(C(=O)C(O)C(C)O)C1Cc2cc3cc(OC4CC(OC5CC(O)C(O)C(C)O5)C(O)C(C)O4)c(C)c(O)c3c(O)c2C(=O)C1OC1CC(OC2CC(OC3CC(O)C(OC)C(C)O3)C(O)C(C)O2)C(O)C(C)O1 (stereo not drawn),90*,18,-30,-34,.,100*
COc1ccc(/C=C/C(=O)Oc2ccc(/C=N/NC(=O)c3ccccc3)cc2)cc1OC,52*,33,-38,-68*,-9,-78
C[C@]12C=CC(=O)C=C1CC[C@@H]1[C@@H]2[C@@H](O)C[C@@]2(C)[C@H]1CC[C@]2(O)C(=O)CO,73*,6,24,26,.,7
CN(Cc1ccc(OC(F)F)cc1)C(=O)/C=C/c1ccc(S(=O)(=O)N2CCOCC2)cc1,16,24,3,-11,.,-2
COc1ccc(C(=O)OCC(=O)N2CCN(S(=O)(=O)c3ccc(C)cc3)CC2)cc1[N+](=O)[O-],-18,8,-6,2,.,15
CCOC(=O)c1sc(N(Cc2ccccc2)C(=O)CCl)nc1C,65*,87*,-46,-40,.,63*
CCOC(=O)c1nnc(-c2cccs2)nc1Oc1ccccc1C(=O)OC,0,11,17,-21,16,16
COc1cccc(-c2cc(NC=O)c3ncc(-c4ccc(OC)c(OC)c4)n3c2)c1,34,10,-75,-22,.,49
CC1CCN(CCCn2c(=S)[nH]c3ccc(N4CCOCC4)cc3c2=O)CC1,8,-20,13,-67*,21,4
O=C(Nc1ccc(Oc2c(F)c(F)c(F)c(F)c2F)cc1)OC1CCN2Cc3ccccc3N=C12 (stereo not drawn),-19,69*,22,4,-17,109*
CCCCC[C@H](O)/C=C/[C@H]1C=CC(=O)[C@@H]1C/C=C\CCCC(=O)O,.,.,.,.,21,.
Cc1cc(C(=O)CCl)c(C)n1-c1c(C)n(C)n(-c2ccccc2)c1=O,39,5,18,6,16,60*
SMILES,CF NFkB block,C8 TRAIL sens,HIF-2a inh,KKLEB tox,PPC-1+TRAIL kill,Peg3 promoter
COc1ccc(CCNC(=S)NC(=O)c2cccc([N+](=O)[O-])c2)cc1OC,-2,22,15,2,.,12
CCCCOCCCNC(=O)C[C@@H]1C[C@@]2(C(=O)OCC)CCCC=C2N(CCc2ccc(OC)c(OC)c2)C1=O,.,-31,-11,.,.,.
O=C(OCC(=O)N1CCN(Cc2ccccc2)CC1)c1cc(Cl)ccc1[N+](=O)[O-],-9,-6,6,17,.,1
O=C(Oc1ccc2ccccc2c1Cl)N1CCCCCC1,5,53*,-170,2,17,-219
COCC(=O)OC1CCn2c1nc1c2C(=O)C(C)=C(NC(C)=O)C1=O (stereo not drawn),91*,69*,24,-68*,.,85*
Cc1cc(C)n(-c2ccc([N+](=O)[O-])cc2)n1,14,-5,-2,13,-2,107*
Cn1c(CCNC(=O)c2ccco2)nc2cc(NC(=O)c3ccco3)ccc21,1,-1,-120,8,11,-137
CC(=O)N1CCC(C(=O)NCCOc2ccc(C)cc2)CC1,8,-9,16,-1,.,3
COc1ccc2ccccc2c1-c1sc(Nc2ccccc2)n[n+]1-c1ccc(F)cc1,17,46,-6,-14,.,87*
Cc1nc(N)nc(N)c1CCCc1ccc(Cl)c(Cl)c1,13,73*,9,-11,.,26
Cc1ccc(S(=O)(=O)c2nnn3c2nc(NC2CCN(Cc4ccccc4)CC2)c2ccccc23)cc1C,13,88*,19,15,.,-9
COc1ccccc1/C=C1\CCCC2=C1Nc1nnnn1C2c1ccccc1OC (stereo not drawn),46,-9,26,-12,-22,101*
Oc1c(CN2CCN(c3ccccn3)CC2)cc(Cl)c2cccnc12,11,-4,25,1,8,50*
NS(=O)(=O)c1ccc(N=Nc2c(-c3ccccc3)[nH]n(-c3nc(-c4ccccc4)cs3)c2=O)cc1,27,54*,-48,11,15,71*
CCOCCCNC(=O)c1ccc(Cn2c(=S)[nH]c3c([nH]c4ccc(OC)cc43)c2=O)cc1,3,-6,2,12,0,-7
O=C(N/N=C/c1cc2ccccc2nc1Cl)/C(=C/c1cccs1)NC(=O)c1ccccc1,-30,1,18,10,5,66*
CCOC(=O)C(=C1Nc2ccccc2N1)n1c(-c2cccnc2)nc2ccccc21,.,71*,-211,.,.,.
COc1ccc(Nc2nc(N3CCCC3)c3ccccc3n2)cc1,-36,47,6,1,3,60*
O=C(CCCCn1cnc2c(=S)nc[nH]c21)Nc1ccc(C(=O)O)c(O)c1,19,-11,7,-29,.,-5
Cc1ccc(/C(N)=N/OC(=O)Oc2ccccc2)cc1,-5,-5,-7,3,13,7
CN(C)c1ccc(C2Nc3ccccc3C(=O)N2NS(C)(=O)=O)cc1 (stereo not drawn),-12,6,-94,-5,.,-14
CC(=O)Oc1ccc(Cn2c(C)c(C(=O)NCc3ccccc3C(F)(F)F)sc2=O)cc1,4,5,2,2,.,-9
CCC(C)c1ccc(NC(=O)NCc2cccnc2)cc1 (stereo not drawn),-13,1,-45,1,.,-29

# Screening results as filed in PubChem BioAssay.
